The whole screen tested about 38,000 compounds, of which about 1,200 (3.2%) showed an effect of 50% or more. The median lay at about -58%. The list comes from a sample in which strong results are over-represented; it also holds similar structures and randomly drawn compounds.

The experiment deals with Plasmodium falciparum. The experiment in a line: Calibr Malaria Delayed Death Assay SOP. The class given is functional, organism-based. Further details: scale not given: in the data most compounds retested in dose-response had high values. The settings on record: concentration 4.99e-06 (unit not given; other assays of the set use mol/L).
As to `CN(C)CC(=O)N1CCC2(CC1)Cc1ccccc1CN(C)C2=O.O=C(O)C(F)(F)F`, the “Percent Effect” value was found to be -24.83%.

Turning to `CCCn1ncc(C(=O)N2CCN(C3CCCC3)CC2)c1C`, the “Percent Effect” value is -11.79%.

Consider `CN1CCN(CC(NCc2ccc(F)cc2)c2ccccc2)CC1` (stereo not given), for which the “Percent Effect” value is listed as -91.46%.

For `CN(C)[C@@H]1CCN(c2ncccn2)[C@H]1Cc1ccccc1`, the “Percent Effect” value was 77.2%.

For `CC(C)NC(=O)C1CN(C(=O)Cc2ccccc2)CC12CCOCC2` (stereo not given), the “Percent Effect” value was -95.53%.

On to `CCC1=N[C@@]2(CC[C@@H]3CN(Cc4ccccc4F)C[C@@H]32)C(=O)N1CC.O=C(O)C(F)(F)F`, for which the “Percent Effect” value was 37.33%.

Take `O=C(C1CC2(CCNCC2)CN1)N1CCN(c2cccc(Cl)c2Cl)CC1` (stereo not given): the “Percent Effect” value came out at 78.29%.

Consider `CN(C)C(C(=O)N1CC(Oc2ccccc2F)C1)c1ccc(F)cc1` (stereo not given), for which the “Percent Effect” value worked out at 62.88%.

On to `O=C(CN1CCCC1c1nc2cc(F)ccc2[nH]1)NCc1ccccn1` (stereo not given), for which the “Percent Effect” value was -65.25%.

Regarding `O=c1cc(Cn2ccnc2)nc2n1CCCN(Cc1cccs1)C2`, the “Percent Effect” value is recorded as -55.92%.

`CSCc1noc(CN2CCCCC2CCc2ccc(O)cc2)n1` (stereo not given): the “Percent Effect” value is listed as -58.4%.

Consider `COC(=O)CCC(=O)N1CCC2(CN(Cc3cccc(Cl)c3)C2)C1`, for which the “Percent Effect” value is on record as -43.68%.

With `CCCC(O)CN1CCC(=O)N(C)Cc2cc(F)ccc21` (stereo not given), the “Percent Effect” value is -57.01%.

For `CCc1ccc(NC(=O)N2C[C@H]3C[C@H](C(=O)NC(C)C)[C@@H](C2)O3)cc1`, the “Percent Effect” value is recorded as 25.32%.

Consider `O=C1CN(C(=O)c2ccc(Cl)cc2)CC(O)CN1Cc1cccs1` (stereo not given), for which the “Percent Effect” value was -105.2%.

Take `N#Cc1ccc(NCC(O)c2ccco2)c(C(F)(F)F)c1` (stereo not given): the “Percent Effect” value is listed as -33.98%.

In the case of `CC(C)N(C)[C@@H]1CCN(S(C)(=O)=O)[C@H]1Cc1ccccc1`, the “Percent Effect” value is 53.16%.

`CCOC(=O)C1=NOC(Cc2cc(OC)c3c(c2)OCO3)C1` (stereo not given): the “Percent Effect” value is listed as -124.2%.

With `CC(O)CN1CCC(CN(C)CC(=O)NC(C)C)CC1` (stereo not given), the “Percent Effect” value was -132.6%.

For `Cc1ccnc(N2CCN(C[C@]3(O)CCCN4CCCC[C@@H]43)CC2)c1`, the “Percent Effect” value was 7.79%.

On to `CSc1nc2ccsc2c(=O)n1CC(=O)N1CCCCC1C` (stereo not given), for which the “Percent Effect” value is on record as -137.7%.

As to `CCC(=O)NCC(=O)NCC1(c2c(F)cccc2F)CCCC1`, the “Percent Effect” value turned out to be 72.49%.

As for `CCOCCNC(=O)c1cccnc1Sc1cc(OC)ccc1OC`, the “Percent Effect” value is recorded as -83.15%.

As to `COCCC1(C(=O)O)CCCN(C(=O)c2cc(F)ccc2OC)C1` (stereo not given), the “Percent Effect” value is -162.1%.

Turning to `CCC(CO)NCc1ccc(-c2ccc(Br)cc2)o1.Cl` (stereo not given), the “Percent Effect” value was 45.11%.

Take `O=C(NC1CCc2cc(Cl)ccc21)C1CCN(C(=O)C2CC2)CC1` (stereo not given): the “Percent Effect” value is reported as -26.17%.

As for `CCC(Nc1cccc(Oc2ccccn2)c1)C(N)=O` (stereo not given), the “Percent Effect” value is reported as -89.12%.

For the molecule `O=C1CC(NS(=O)(=O)c2ccc3ccccc3c2)CN1` (stereo not given), the “Percent Effect” value is recorded as -65.16%.

Consider `O=C(CNC(=O)C1(c2ccc(F)cc2F)CCC1)Nc1ccccn1`, for which the “Percent Effect” value is on record as -17.94%.

Regarding `COc1cccn(CC(=O)N2CCC3(CCNCC3)C2)c1=O`, the “Percent Effect” value is recorded as -26.75%.

Values taken from ChEMBL document CHEMBL3988442, “University of Dundee, Small-Polar-MMV Screening Library” (2021).
